We go through 3 compounds from PubChem BioAssay (EPA / NIEHS).

What all share (details): mRNA level, 48 h; actives raise or lower the signal
Read-out in assay [1]: growth arrest and DNA damage 45 (GADD45A), GADD45A (gene 1647)
As to the kind of experiment: LTEA_HepaRG_GADD45A: Life Technologies and Expression Analysis (LTEA) Assay for growth arrest and DNA damage 45 (GADD45A) using HepaRG (AID 2283458). The method, boiled down:
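GADD45A expression was measured by TaqMan qRT-PCR against three housekeeping genes (ACTB, GAPDH, POLR2A) after 48 h treatment of HepaRG cells. Eight-point half-log series up to 100 uM in 0.5% DMSO, run in duplicate.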

Read-out in assay [2]: Forkhead box O3 (FOXO3), FOXO3 (gene 2309)
As to the kind of experiment: LTEA_HepaRG_FOXO3: Life Technologies and Expression Analysis (LTEA) Assay for Forkhead box O3 (FOXO3) using HepaRG (AID 2283459). The gist of the method: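 FOXO3 transcript measured by qRT-PCR (normalized to ACTB, GAPDH, POLR2A) after 48 h exposure of HepaRG cells in serum-free induction medium. Duplicates, eight half-log concentrations up to 100 uM, 0.5% DMSO; gain or loss fitted against DMSO.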

Read-out in assay [3]: ABC Transporter (ABCB1), ABCB1 (gene 5243)
As to the kind of experiment: LTEA_HepaRG_ABCB1: Life Technologies and Expression Analysis (LTEA) Assay for ABC Transporter (ABCB1) using HepaRG (AID 2283460). The gist of the method:
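ABCB1 transcript level measured by TaqMan qRT-PCR against three housekeeping genes after 48 h chemical exposure of differentiated HepaRG cells. Top concentration 100 uM, half-log steps, eight points, 0.5% DMSO vehicle; bidirectional fit relative to DMSO.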

Read-out in assay [4]: growth arrest and DNA damage 45 (GADD45B), GADD45B (gene 4616)
As to the kind of experiment: LTEA_HepaRG_GADD45B: Life Technologies and Expression Analysis (LTEA) Assay for growth arrest and DNA damage 45 (GADD45B) using HepaRG (AID 2283461). The gist of the method:
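Values are bidirectional concentration-response fits against 0.5% DMSO controls. Underlying data: qRT-PCR mRNA levels in human HepaRG liver cells treated 48 h in serum-free induction medium, eight concentrations topping at 100 uM.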

Read-out in assay [5]: ABC Transporter (ABCC3), ABCC3 (gene 8714)
As to the kind of experiment: LTEA_HepaRG_ABCC3: Life Technologies and Expression Analysis (LTEA) Assay for ABC Transporter (ABCC3) using HepaRG (AID 2283462). The gist of the method: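 Differentiated HepaRG liver cells receive test chemicals at eight concentrations (max 100 uM) for 48 h. Expression of ABCC3 is quantified by qRT-PCR against ACTB, GAPDH and POLR2A, and activity is fitted in both directions against the DMSO control.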

Read-out in assay [6]: ABC Transporter (ABCB11), ABCB11 (gene 8647)
As to the kind of experiment: LTEA_HepaRG_ABCB11: Life Technologies and Expression Analysis (LTEA) Assay for ABC Transporter (ABCB11) using HepaRG (AID 2283463). The gist of the method:
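ABCB11 transcript levels quantified by TaqMan qRT-PCR against three housekeeping genes after 48 h chemical exposure of HepaRG cultures. Concentrations up to 100 uM in half-log steps, 0.5% DMSO vehicle; both induction and suppression scored.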

Read-out in assay [7]: ABC Transporter (ABCC2), ABCC2 (gene 1244)
As to the kind of experiment: LTEA_HepaRG_ABCC2: Life Technologies and Expression Analysis (LTEA) Assay for ABC Transporter (ABCC2) using HepaRG (AID 2283464). The gist of the method:
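Gene expression of ABCC2 was determined by qRT-PCR in HepaRG cells exposed 48 h to chemicals (highest 100 uM, half-log dilutions). Activity was fitted in both directions relative to 0.5% DMSO vehicle.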

Read-out in assay [8]: Broad substrate specificity ATP-binding cassette transporter ABCG2 (Homo sapiens) (UniProt Q9UNQ0)
Briefly: LTEA_HepaRG_ABCG2: Life Technologies and Expression Analysis (LTEA) Assay for ABC Transporter (ABCG2) using HepaRG (AID 2283465). The method, boiled down:
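ABCG2 transcript was quantified by TaqMan qRT-PCR against three housekeeping genes in HepaRG cells. Cells were treated in duplicate for 48 h across an 8-point half-log series up to 100 uM, with 0.5% DMSO vehicle. Gain or loss versus DMSO was fit.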

Read-out in assay [9]: ATP-citrate lyase (ACLY), ACLY (gene 47)
Briefly: LTEA_HepaRG_ACLY: Life Technologies and Expression Analysis (LTEA) Assay for ATP-citrate lyase (ACLY) using HepaRG (AID 2283466). The method, boiled down: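 ACLY mRNA quantified by qRT-PCR on Fluidigm arrays against three housekeeping genes, after 48 h chemical treatment of HepaRG cells (top concentration 100 uM, half-log steps, 0.5% DMSO vehicle). Up- or down-regulation fitted relative to DMSO.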

Read-out in assay [10]: Peroxisomal acyl-coenzyme A oxidase 1 (ACOX1) gene, ACOX1 (gene 51)
Briefly: LTEA_HepaRG_ACOX1: Life Technologies and Expression Analysis (LTEA) Assay for Peroxisomal acyl-coenzyme A oxidase 1 (ACOX1) gene using HepaRG (AID 2283467). The method, boiled down:
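ACOX1 transcript levels were quantified by TaqMan qRT-PCR against three housekeeping genes after 48 h chemical exposure of differentiated human HepaRG cells. Exposure used eight half-log steps topping at 100 uM, 0.5% DMSO vehicle, in duplicate. Bidirectional curve fits were made relative to DMSO.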

Read-out in assay [11]: Alkaline Phosphatase, Placental (ALPP) gene, ALPP (gene 250)
Briefly: LTEA_HepaRG_ALPP: Life Technologies and Expression Analysis (LTEA) Assay for Alkaline Phosphatase, Placental (ALPP) gene using HepaRG (AID 2283468). The method, boiled down:
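Expression of ALPP was quantified by qRT-PCR against three housekeeping genes in human HepaRG cultures treated for 48 h with an eight-point concentration series up to 100 uM. Activity in either direction was fitted relative to 0.5% DMSO.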

Read-out in assay [12]: Bcl-2 (BAD) gene, BAD (gene 572)
As to the kind of experiment: LTEA_HepaRG_BAD: Life Technologies and Expression Analysis (LTEA) Assay for Bcl-2 (BAD) gene using HepaRG (AID 2283469). The gist of the method: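 Read-out: qRT-PCR of BAD mRNA, normalized to three housekeeping genes. Human HepaRG cultures got 48 h chemical exposure in 0.5% DMSO, duplicate eight-point half-log series topping at 100 uM. Gain or loss of signal fitted versus DMSO vehicle.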

Read-out in assay [13]: Bcl-2 (BAX) gene, BAX (gene 581)
As to the kind of experiment: LTEA_HepaRG_BAX: Life Technologies and Expression Analysis (LTEA) Assay for Bcl-2 (BAX) gene using HepaRG (AID 2283470). The gist of the method:
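Gene expression measured by Fluidigm qRT-PCR with three housekeeping genes for normalisation. HepaRG cells, plated 48 h beforehand, treated 48 h at up to 100 uM (8-point, half-log) in 0.5% DMSO. Bidirectional fitting versus DMSO.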

Read-out in assay [14]: adenosine kinase (ADK) gene, ADK (gene 132)
As to the kind of experiment: LTEA_HepaRG_ADK: Life Technologies and Expression Analysis (LTEA) Assay for adenosine kinase (ADK) gene using HepaRG (AID 2283471). The method, boiled down: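 ADK expression quantified by qRT-PCR, normalised to three housekeeping genes, after 48 h exposure of HepaRG cells to eight concentrations (top 100 uM, half-log steps, duplicate, 0.5% DMSO). Up- or down-regulation fitted relative to vehicle.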

Read-out in assay [15]: Alpha-fetoprotein (AFP) gene, AFP (gene 174)
Briefly: LTEA_HepaRG_AFP: Life Technologies and Expression Analysis (LTEA) Assay for Alpha-fetoprotein (AFP) gene using HepaRG (AID 2283472). The gist of the method:
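AFP transcript measured by TaqMan qRT-PCR with three housekeeping genes for normalization, after 48 h chemical treatment of HepaRG cells (top 100 uM, half-log steps, 0.5% DMSO). Gain or loss fitted against vehicle.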

Read-out in another assay: BCL2L11 (gene 10018)
Briefly: LTEA_HepaRG_BCL2L11: Life Technologies and Expression Analysis (LTEA) Assay for Bcl-2 (BCL2L11) gene using HepaRG (AID 2283473). The method, boiled down:
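Cells were plated, cultured 48 h, switched to serum-free induction medium, then dosed in duplicate for 48 h at eight half-log concentrations up to 100 uM. Lysates underwent RNA isolation and TaqMan qRT-PCR; gain or loss versus DMSO was fitted.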

Read-out in assay [16]: Apolipoprotein A-V (APOA5) gene, APOA5 (gene 116519)
Briefly: LTEA_HepaRG_APOA5: Life Technologies and Expression Analysis (LTEA) Assay for Apolipoprotein A-V (APOA5) gene using HepaRG (AID 2283474). The method, boiled down: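 Human liver HepaRG cells are treated 48 h with test chemicals (100 uM top, half-log dilutions, 0.5% DMSO). APOA5 mRNA induction or loss is measured by qRT-PCR relative to vehicle.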

Read-out in assay [17]: Apoptosis regulator Bcl-2 (Homo sapiens) (UniProt P10415)
Briefly: LTEA_HepaRG_BCL2: Life Technologies and Expression Analysis (LTEA) Assay for Bcl-2 gene using HepaRG (AID 2283475). The method, boiled down: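 qRT-PCR of BCL2 transcript, normalized to three housekeeping genes (ACTB, GAPDH, POLR2A), after 48 h chemical exposure of HepaRG cells; concentrations top 100 uM with half-log dilutions, 0.5% DMSO vehicle, duplicates; changes up or down fitted relative to vehicle.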

Read-out in assay [18]: Bcl-2 (BID) gene, BID (gene 637)
Briefly: LTEA_HepaRG_BID: Life Technologies and Expression Analysis (LTEA) Assay for Bcl-2 (BID) gene using HepaRG (AID 2283476). The gist of the method: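 Duplicate 48 h treatments of HepaRG cells in serum-free induction medium spanned 100 uM downward in half-log steps, 0.5% DMSO. Transcript change quantified by qRT-PCR against three housekeeping genes, fitted up or down versus DMSO.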

Read-out in another assay: Caspase-3 (Homo sapiens) (UniProt P42574)
As to the kind of experiment: LTEA_HepaRG_CASP3: Life Technologies and Expression Analysis (LTEA) Assay for cysteine-aspartic acid protease (CASP3) using HepaRG (AID 2283477). The method, boiled down:
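In HepaRG liver cells dosed for 48 h at up to 100 uM (eight-point, duplicate), CASP3 expression changes are scored by qRT-PCR. Activity is fitted in both directions with 0.5% DMSO as baseline.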

Active and inactive are the calls of the source. Rule for the calls: active = hit-call score of the fitted dose curve at least 0.9, where 1 is the maximum; inactive = score below 0.9.

Sequence of Apoptosis regulator Bcl-2 (Homo sapiens) (P10415 whole entry, looked up): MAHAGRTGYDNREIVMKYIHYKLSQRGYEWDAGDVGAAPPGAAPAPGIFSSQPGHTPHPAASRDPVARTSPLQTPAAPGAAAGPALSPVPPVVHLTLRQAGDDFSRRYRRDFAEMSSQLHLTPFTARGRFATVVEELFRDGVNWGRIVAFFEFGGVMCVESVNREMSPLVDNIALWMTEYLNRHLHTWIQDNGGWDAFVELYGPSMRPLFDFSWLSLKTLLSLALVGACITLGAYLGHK
Sequence of Broad substrate specificity ATP-binding cassette transporter ABCG2 (Homo sapiens) (Q9UNQ0 whole entry, looked up): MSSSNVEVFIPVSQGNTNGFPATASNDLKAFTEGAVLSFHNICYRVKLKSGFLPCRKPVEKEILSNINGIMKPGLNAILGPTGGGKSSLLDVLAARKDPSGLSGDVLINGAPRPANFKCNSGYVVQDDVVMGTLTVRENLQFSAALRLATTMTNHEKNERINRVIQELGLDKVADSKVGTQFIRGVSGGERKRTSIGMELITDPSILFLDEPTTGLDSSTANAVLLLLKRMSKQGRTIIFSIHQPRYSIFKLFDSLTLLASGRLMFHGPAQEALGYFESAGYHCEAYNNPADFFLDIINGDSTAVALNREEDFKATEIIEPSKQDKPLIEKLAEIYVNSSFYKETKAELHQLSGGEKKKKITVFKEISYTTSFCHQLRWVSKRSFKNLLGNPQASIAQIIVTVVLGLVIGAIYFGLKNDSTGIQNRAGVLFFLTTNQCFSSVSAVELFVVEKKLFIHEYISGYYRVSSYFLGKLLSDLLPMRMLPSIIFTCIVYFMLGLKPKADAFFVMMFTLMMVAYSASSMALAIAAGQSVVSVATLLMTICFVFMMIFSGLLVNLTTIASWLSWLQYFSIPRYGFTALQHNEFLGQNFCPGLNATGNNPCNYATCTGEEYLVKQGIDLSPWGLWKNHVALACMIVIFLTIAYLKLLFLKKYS
Sequence of Caspase-3 (Homo sapiens) (P42574 whole entry, looked up): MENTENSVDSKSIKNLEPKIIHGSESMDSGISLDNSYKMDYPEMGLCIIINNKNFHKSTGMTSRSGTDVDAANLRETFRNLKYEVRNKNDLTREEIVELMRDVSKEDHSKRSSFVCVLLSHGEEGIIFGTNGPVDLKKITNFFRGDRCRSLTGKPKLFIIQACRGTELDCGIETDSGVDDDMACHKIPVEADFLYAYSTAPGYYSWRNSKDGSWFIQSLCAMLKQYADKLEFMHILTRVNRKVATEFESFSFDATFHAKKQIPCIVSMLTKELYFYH

One may read the AC50 as the concentration at which the activity in the assay is half-maximal. As to `C=CCc1cc(S(=O)(=O)c2ccc(O)c(CC=C)c2)ccc1O`, the call in assay [1], in assay [4], in assay [5], in assay [8], in assay [9] and in assay [12] was inactive. The compound was called inactive (in assay [13]; in assay [14]; with BCL2L11 (gene 10018); in assay [17]; in assay [18]; in the assay with Caspase-3 (Homo sapiens)). In addition, the half-maximal activity concentration (AC50) was 84.9 µM (active) in [2]; 89.1 µM (active) in assay [3]; 81.6 µM (active) in assay [6]; 50 µM (active) in assay [7]; 79.8 µM (active) in [10]; 50 µM (active) in assay [11]. The concentration at half-maximal activity (AC50) in assay [15] was 79.1 µM (active); in assay [16], 89 µM (active).
In the case of `CNC(C)=O`, the compound was classed as inactive in assay [1], in [2], in assay [3], in assay [4], in [5] and in assay [6]. In addition, the outcome in [7], in assay [8], in [10], in [11], in assay [12] and in assay [13] was inactive. Further, the compound was classed as inactive (in [14]; in [15]; in the assay with BCL2L11 (gene 10018); in assay [16]; in assay [17]; in [18]).
Take `CCCCCCCCN(C)C`: the outcome in assay [1], in [2], in assay [3], in assay [4], in [5] and in assay [6] was inactive. In addition, the call in assay [7], in [8], in assay [10], in assay [11], in assay [12] and in [13] was inactive. Moreover, the compound was called inactive (in assay [14]; in assay [15]; with BCL2L11 (gene 10018); in assay [16]; in assay [17]; in assay [18]).
